mHTT-CaM PPI inh: disrupts binding of mutant huntingtin to calmodulin | P42858 | AlphaScreen His-mHTT/GST-CaM binding, luminescence | inhibition, % at 15 µM | 3.6% of 190,000 active | AID 1671202
Target sequence (P42858 whole entry, looked up, change not shown): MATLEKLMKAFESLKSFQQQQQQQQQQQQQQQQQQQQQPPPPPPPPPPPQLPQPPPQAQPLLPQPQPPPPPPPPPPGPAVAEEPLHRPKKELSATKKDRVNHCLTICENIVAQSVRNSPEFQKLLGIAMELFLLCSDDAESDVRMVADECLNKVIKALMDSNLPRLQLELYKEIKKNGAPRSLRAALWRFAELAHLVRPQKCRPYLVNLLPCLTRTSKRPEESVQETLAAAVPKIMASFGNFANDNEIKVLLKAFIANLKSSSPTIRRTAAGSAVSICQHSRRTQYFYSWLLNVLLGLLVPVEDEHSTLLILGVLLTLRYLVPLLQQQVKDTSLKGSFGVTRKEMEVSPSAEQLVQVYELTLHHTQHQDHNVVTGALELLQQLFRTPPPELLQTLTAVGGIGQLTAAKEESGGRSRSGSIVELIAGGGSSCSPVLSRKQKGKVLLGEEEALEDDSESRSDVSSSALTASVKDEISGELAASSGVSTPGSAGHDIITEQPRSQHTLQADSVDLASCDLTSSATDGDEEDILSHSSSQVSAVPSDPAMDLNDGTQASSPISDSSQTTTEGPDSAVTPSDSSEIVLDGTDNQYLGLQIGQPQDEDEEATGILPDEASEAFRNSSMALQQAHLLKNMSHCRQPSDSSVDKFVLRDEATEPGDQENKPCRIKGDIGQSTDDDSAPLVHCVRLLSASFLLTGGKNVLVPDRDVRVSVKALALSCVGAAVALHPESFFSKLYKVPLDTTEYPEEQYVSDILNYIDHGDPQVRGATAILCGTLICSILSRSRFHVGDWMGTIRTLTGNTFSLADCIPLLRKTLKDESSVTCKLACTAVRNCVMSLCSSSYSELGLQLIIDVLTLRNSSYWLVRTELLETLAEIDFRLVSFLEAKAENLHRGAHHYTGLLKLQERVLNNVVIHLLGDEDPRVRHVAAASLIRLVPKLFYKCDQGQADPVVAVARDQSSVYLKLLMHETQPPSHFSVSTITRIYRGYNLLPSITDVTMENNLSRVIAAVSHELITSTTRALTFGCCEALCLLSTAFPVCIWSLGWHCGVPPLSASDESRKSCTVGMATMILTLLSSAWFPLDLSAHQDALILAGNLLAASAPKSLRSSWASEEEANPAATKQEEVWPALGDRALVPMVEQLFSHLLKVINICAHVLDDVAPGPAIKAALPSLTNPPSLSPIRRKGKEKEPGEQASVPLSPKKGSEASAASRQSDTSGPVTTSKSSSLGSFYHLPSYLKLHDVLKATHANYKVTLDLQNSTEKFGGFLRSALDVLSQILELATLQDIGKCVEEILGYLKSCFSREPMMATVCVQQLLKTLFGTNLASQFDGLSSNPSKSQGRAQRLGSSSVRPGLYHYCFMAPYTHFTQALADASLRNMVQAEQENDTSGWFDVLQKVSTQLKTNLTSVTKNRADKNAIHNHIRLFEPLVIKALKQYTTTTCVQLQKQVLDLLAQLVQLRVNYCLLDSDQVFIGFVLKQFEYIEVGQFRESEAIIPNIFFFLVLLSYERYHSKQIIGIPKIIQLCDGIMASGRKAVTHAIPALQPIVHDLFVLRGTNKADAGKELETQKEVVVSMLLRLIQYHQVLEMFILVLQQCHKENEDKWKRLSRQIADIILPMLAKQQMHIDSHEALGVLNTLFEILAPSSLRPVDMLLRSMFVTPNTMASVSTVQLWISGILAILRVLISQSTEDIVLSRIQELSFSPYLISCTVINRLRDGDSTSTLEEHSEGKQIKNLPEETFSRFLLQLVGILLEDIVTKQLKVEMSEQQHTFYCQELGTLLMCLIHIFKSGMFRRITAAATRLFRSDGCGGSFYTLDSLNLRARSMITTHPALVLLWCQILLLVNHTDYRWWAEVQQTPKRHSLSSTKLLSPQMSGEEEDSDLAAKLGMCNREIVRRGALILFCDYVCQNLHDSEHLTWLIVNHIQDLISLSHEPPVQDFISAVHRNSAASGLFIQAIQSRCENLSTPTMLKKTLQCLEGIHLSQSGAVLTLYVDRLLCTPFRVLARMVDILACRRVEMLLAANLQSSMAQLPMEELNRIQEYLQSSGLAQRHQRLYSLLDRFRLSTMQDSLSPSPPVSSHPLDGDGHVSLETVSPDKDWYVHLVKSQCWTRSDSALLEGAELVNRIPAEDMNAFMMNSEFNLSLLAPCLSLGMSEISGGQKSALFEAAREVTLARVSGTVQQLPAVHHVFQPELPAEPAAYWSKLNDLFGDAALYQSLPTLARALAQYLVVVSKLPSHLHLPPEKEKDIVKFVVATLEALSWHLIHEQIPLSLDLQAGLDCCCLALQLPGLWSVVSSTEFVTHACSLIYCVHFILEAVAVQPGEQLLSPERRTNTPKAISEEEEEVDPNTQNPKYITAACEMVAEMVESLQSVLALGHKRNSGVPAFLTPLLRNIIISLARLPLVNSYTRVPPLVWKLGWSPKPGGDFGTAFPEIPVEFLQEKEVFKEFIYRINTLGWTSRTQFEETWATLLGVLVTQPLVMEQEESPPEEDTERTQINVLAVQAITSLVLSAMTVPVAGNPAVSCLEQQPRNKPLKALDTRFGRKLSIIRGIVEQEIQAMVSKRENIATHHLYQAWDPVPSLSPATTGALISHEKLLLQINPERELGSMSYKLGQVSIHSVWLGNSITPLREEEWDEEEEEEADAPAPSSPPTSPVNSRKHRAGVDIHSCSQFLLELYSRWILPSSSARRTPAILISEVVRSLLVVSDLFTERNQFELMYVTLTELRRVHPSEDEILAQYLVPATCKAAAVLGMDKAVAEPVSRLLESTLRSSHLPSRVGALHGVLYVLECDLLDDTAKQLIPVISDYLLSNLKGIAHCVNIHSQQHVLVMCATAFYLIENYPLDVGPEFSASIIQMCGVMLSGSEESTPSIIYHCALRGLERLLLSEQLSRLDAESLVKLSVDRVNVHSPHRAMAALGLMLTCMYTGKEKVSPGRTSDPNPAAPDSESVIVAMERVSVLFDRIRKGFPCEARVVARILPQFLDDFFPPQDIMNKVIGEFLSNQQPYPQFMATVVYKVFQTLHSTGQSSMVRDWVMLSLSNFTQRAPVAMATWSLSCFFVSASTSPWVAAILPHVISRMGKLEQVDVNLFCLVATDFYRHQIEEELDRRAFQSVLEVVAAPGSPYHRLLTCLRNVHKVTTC
Pf apPOL block: Pf-apPOL DNA polymerase inhibition. Recombinant Pf-apPOL, molecular beacon fluorescence, 1.5 h. inhibition, % at 10 µM. 0.25% of 210,000 active. AID 1794808
Numbers stand for hits; i = inactive; nt = no result given; + = active, no number. Shown is part of a subset that was picked to be rich in hits. No stated cut-off is given here; in the data, active means inhibition above about 50%; inactive means the rest.

SMILES	mHTT-CaM PPI inh	Pf apPOL block
CCCC(=O)N1CCC2(CC1)NC(=O)c1c(F)cccc1N2	i	i
CC(C)c1ccc(/C=C2\C(=O)Nc3ccc(Br)cc32)cc1	i	i
Cc1ccccc1C(=O)N1CCCC(c2ccnc(-c3ccc(F)cc3)n2)C1 (stereo unspecified)	73	i
Cc1cc(C)cc(N2CC(C(=O)NC3CCN(Cc4ccccc4)CC3)CC2=O)c1 (stereo unspecified)	i	i
COc1cccc(N2CCN(C(=O)c3sc4cccc(F)c4c3OC)CC2)c1	i	i
Cc1ccc2cccc(N3C(=O)Nc4cc(Cl)c(Cl)cc4N3O)c2n1	i	i
Cc1ccc(Cl)cc1N1CCN(C(=O)c2ccc(Cn3cncn3)cc2)CC1	89	i
O=C(CN1C(=O)CC(c2ccccc2)=Nc2cccnc21)Nc1ccccc1Cl	i	65
Cn1nc(C(=O)NCc2ccccc2)c2c1CCN(C(=O)C1CCCCC1)C2	84.9	i
COc1ccc(-n2nc3cc(C)c(NC(=O)c4cccnc4Cl)cc3n2)cc1	i	i
O=C1NC(=S)SC1=Cc1ccc(Sc2ccc(Cl)cc2)c([N+](=O)[O-])c1	nt	69.4
O=C(CSc1nnc(-c2ccco2)c(-c2ccco2)n1)Nc1cnc2ccccc2c1	93	i
NC(=O)c1ccccc1N=Cc1ccc([N+](=O)[O-])o1	i	i
COc1ccccc1NC(=O)c1cc2c(n1C)CCN(Cc1cccc(C)c1)C2	63	i
CCOCCCNC(=O)c1nc(-c2cccc(F)c2)n2c1CCCCC2	i	i
CSC(NCc1cccnc1)=C(C#N)C(=O)C1CC1	nt	i
CC(C)(C)N=C1Nc2ncccc2NC12CCCN(C(=O)c1cc(-c3cccs3)[nH]n1)C2 (stereo unspecified)	i	i
O[C@H]1CN(CC2CCCCC2)[C@@H](c2ccc(Cl)cc2)C[C@@H]1n1cc(C2CC2)nn1	54	i
COc1ccc(-c2c3c(=O)n(C)c(=O)n(C)c3cn2-c2ccc(C)cc2C)cc1	i	i
Fc1ccc(-c2nc(-c3ccc4nncn4c3)no2)cc1F	i	i
CCOc1nc(OCC)nc(N2CCN(c3ccc(OC)cc3)CC2)n1	i	i
CN(CC(=O)Nc1cccc(Cl)c1)S(=O)(=O)c1ccc(Br)s1	i	i
O=c1nc(-c2ccccc2Cl)c2cc(Br)ccc2[nH]1	i	i
Cc1cccc(CC(=O)N2CCc3c(nc4cc(-c5ccccc5)[nH]n4c3=O)C2)c1	74	i
S=c1[nH]nc(-c2cc(-c3ccccc3)n[nH]2)n1/N=C/C=C/c1ccco1	+	nt
SMILES	mHTT-CaM PPI inh	Pf apPOL block
Cc1cc(C2CCCN2C(=O)c2cccc(C(F)(F)F)c2)no1 (stereo unspecified)	i	i
Cc1ccc(NC(=O)N2CCCC(CC(=O)N3CCN(c4cccc(C)c4)CC3)C2)cc1 (stereo unspecified)	i	i
O=C(c1cccc(F)c1)N1CCC(n2c(-c3ccco3)nc3cccnc32)C1 (stereo unspecified)	i	i
COC(=O)C(NC(=O)C(F)(F)F)(c1cccn1C)C(F)(F)F (stereo unspecified)	i	nt
Cc1ccccc1NC(=O)CCC(=O)N1CCCn2nc(-c3cccn3C)cc21	i	i
CC(C)C(=O)N1CCc2c(c(C(=O)NCc3ccc(Cl)cc3)nn2C)C1	70.6	i
COc1ccc(/C=C2/N=C(c3ccccc3F)OC2=O)c(OC)c1OC	i	i
Nc1c(S(=O)(=O)O)cc(Nc2ccccc2)c2c1C(=O)c1ccccc1C2=O	98	i
Cc1[nH]c2ccccc2c1SCCNC(=O)c1ccccc1F	99	i
COc1cc2c(cc1OC)C(C(=O)N(C)Cc1ccccc1)C(c1cccs1)N(C)C2=O (stereo unspecified)	i	i
Cc1ccnc(Nc2nc(-c3ccc(O)c(O)c3)cs2)c1	92	i
Fc1ccc(-c2cc3n(n2)CCCN(Cc2cccc(F)c2)C3)cc1	92	i
COc1ccc(OC)c(/C=C2\C=C(c3cc(OC)ccc3OC)OC2=O)c1	i	i
C[C@@H]1C(c2cccc(Cl)c2)=NN(c2ccc(Br)cc2)[C@H]1C(=O)N1CCOC1=O	57	i
CS(=O)(=O)N1CCN(C(=O)c2cc(-c3ccco3)[nH]n2)CC1	i	i
CC(C)CC(=O)N1CCc2cn(CC(C)C)c3cccc(c23)C1	i	i
COc1cc(/C=C2\SC(=Nc3ccccc3)NC2=O)cc(OC)c1O	74	i
COc1cccc(COc2ccc3c(C)c(CC(=O)O)c(=O)oc3c2C)c1	i	i
COCCC1CCN(C(=O)c2nn(C)c3ccccc23)CC1	i	i
Cc1ccccc1C1C(C#N)=C(N)OC2=C1C(=O)CC(C)(C)C2 (stereo unspecified)	i	i
Cc1ccccc1NC(=O)c1cnn(-c2ccccc2)c1NC(=O)c1cccc(F)c1	i	i
CC(C)[C@H]1COCCS(=O)(=O)N1Cc1ccc(Cl)cc1	i	i
COc1ccc(C2/C=C\CN(C(=O)C3CCCC3)[C@@H](C)C(=O)N2Cc2ccc(F)cc2)cc1 (stereo partly specified)	i	i
Cn1c(C(=O)N2CCN(c3ccccc3)CC2)cc2c1CCN(Cc1cccc(F)c1)C2	65.6	i
CC(=O)c1ccc2[nH]c3ccccc3c2c1	i	i
SMILES	mHTT-CaM PPI inh	Pf apPOL block
O=C(Nc1cc(Cl)cc(Cl)c1)c1ccc(F)c(S(=O)(=O)NCc2ccccc2)c1	i	i
CNC(=O)c1cc(N(C)C)nc2c(Cl)cccc12	i	i
COc1cccc(-c2csc(Nc3cc(C)ccn3)n2)c1	i	i
CN1CCN(c2nc(C(=O)N3CCCCC3)cs2)CC1	i	i
O=C(NCCc1ccccc1)N1CCC2(CC1)Nc1ccccc1-n1cccc12	68.6	i
O=C(CN1C(=O)/C(=C/c2ccccc2)Sc2ccccc21)NCc1ccccn1	72	i
Cc1cc2n(n1)CCC(=O)N2CCCC(=O)NCCc1ccccc1	i	i
CCn1c(C2CCN(S(=O)(=O)c3ccc4c(c3)CCCC4)C2)nc2ccncc21 (stereo unspecified)	92.6	i
CCCCCCn1c(SCC(O)CO)nc2c1c(=O)[nH]c(=O)n2C (stereo unspecified)	i	i
CCN(Cc1ccncc1)C(=O)c1ccc(-c2ccc(F)cc2)s1	i	i
COc1ccc(NC(=O)NC(c2ccccc2)c2ccccc2)cc1N1CCCC1=O	55	i
CC(C)(C)c1[nH]nc2c1C(c1ccco1)C(C#N)=C(N)O2 (stereo unspecified)	i	i
Cc1ccc(C2CC(C(F)(F)F)n3ncc(C(=O)Nc4cc(C)cc(C)c4)c3N2)cc1 (stereo unspecified)	i	i
O=C1CCCC(=O)N1c1ccc(N2CCc3ccccc3C2)c([N+](=O)[O-])c1	i	i
Cc1ccc(-n2cc(C3CCN(C(=O)Cc4cccc(F)c4)CC3)cn2)cc1	i	i
O=C1CSC(c2cn(-c3ccccc3)nc2-c2cc3ccccc3oc2=O)N1Cc1ccco1 (stereo unspecified)	i	i
Cc1nc(C(=O)NCCc2ccc(Cl)cc2)c(C)n1C1CCN(S(C)(=O)=O)CC1	61.2	i
COC(=O)C1=C(N)Oc2cc(C)oc(=O)c2C1c1ccc(Cl)c(Cl)c1 (stereo unspecified)	i	i
O=C(Nc1cccc(Cl)c1)N1CCOC(CN2CCOCC2)C1 (stereo unspecified)	i	i
COc1ccc(OC)c(-c2cc(C(=O)Nc3ccc4c(c3)CCC(=O)N4)[nH]n2)c1	i	i

Screens: PubChem BioAssay, University of Kansas High Throughput Screening Laboratory
